Test results from PubChem BioAssay (NCI).
Several values for one entry are separate records, joined by “and”; a condition that tells them apart may be missing. Identical values can stand only once. About 83,000 compounds went through this panel and 20% of them were active in at least one assay; those are over-represented in the sample as a whole.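 Note: values are percent growth. 100 is the growth of untreated cells, values between 100 and 0 indicate rising inhibition; between -100 and 0 indicates cell death.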 Activity calls are given as the source filed them. How the source made its calls: active means growth percent below 10; inactive means the rest.

Columns and labels:
Assay in all cases: NCI-60 one-dose screen, 48 h (100 = growth as untreated, 0 = no growth, -100 = all killed)
EKVX NSCLC = details: 10 µM
SN12C renal = details: 10 µM
UO-31 renal = details: 10 µM
TK-10 renal = test system: TK-10 renal
ACHN renal = details: 10 µM
CAKI-1 renal = details: 10 µM
CCRF-CEM leukemia = details: 10 µM
MOLT-4 leukemia = details: 10 µM
SR leukemia = details: 10 µM unless noted
RPMI-8226 leukemia = details: 10 µM
OVCAR-4 ovarian = details: 10 µM
SK-OV-3 ovarian = details: 10 µM
IGROV1 ovarian = details: 10 µM
OVCAR-3 ovarian = details: 10 µM
HS 578T breast = details: 10 µM
NCI/ADR-RES ovarian = details: 10 µM
OVCAR-8 ovarian = details: 10 µM
OVCAR-5 ovarian = details: 10 µM
A498 renal = details: 10 µM

| SMILES | growth (EKVX NSCLC) | growth (SN12C renal) | growth (UO-31 renal) | growth (TK-10 renal; 10 µM) | growth (ACHN renal) | growth (CAKI-1 renal) | growth (CCRF-CEM leukemia) | growth (MOLT-4 leukemia) | growth (SR leukemia) | growth (RPMI-8226 leukemia) | growth (OVCAR-4 ovarian) | growth (SK-OV-3 ovarian) | growth (IGROV1 ovarian) | growth (OVCAR-3 ovarian) | growth (HS 578T breast) | growth (NCI/ADR-RES ovarian) | growth (OVCAR-8 ovarian) | growth (OVCAR-5 ovarian) | growth (TK-10 renal; 100 µM) | growth (A498 renal) |
| --- | --- | --- | --- | --- | --- | --- | --- | --- | --- | --- | --- | --- | --- | --- | --- | --- | --- | --- | --- | --- |
| Cc1cc(O)c(C(C)C)cc1Cl | 103% (inactive) | 104% (inactive) | 89.8% (inactive) | 97.6% (inactive) | 106% (inactive) | 99.7% (inactive) | 104% (inactive) | 99% (inactive) | 103% (inactive) | 110% (inactive) | 109% (inactive) | 101% (inactive) | 112% (inactive) | 103% (inactive) | 99.5% (inactive) | 112% (inactive) |  |  |  |  |
| COC1OCC(O)C(O)C1O (stereo not given) | 99.1% (inactive) | 103% (inactive) | 86.2% (inactive) | 92.9% (inactive) | 111% (inactive) | 89.7% (inactive) | 107% (inactive) | 101% (inactive) |  | 109% (inactive) | 101% (inactive) | 111% (inactive) |  | 106% (inactive) | 98.9% (inactive) | 110% (inactive) | 104% (inactive) |  |  |  |
| CCN(CC)c1ccc(NC(C(=O)c2ccccc2)c2ccccc2)cc1 (stereo not given) |  | 1.65% (active) | -24.8% (active) | 41% (inactive) | -34.6% (active) | 17.8% (inactive) | 10.3% (inactive) | 12.8% (inactive) | 14.3% (inactive) | 8.53% (active) | 65.2% (inactive) | 109% (inactive) | 59.4% (inactive) | -4.87% (active) | 46.1% (inactive) |  | 9.32% (active) | 60.9% (inactive) |  |  |
| Clc1ccc(/C=C/c2ccccn2)c(Cl)c1 | 58.9% (inactive) | 94.4% (inactive) | 59.6% (inactive) | 98% (inactive) | 104% (inactive) | 72.7% (inactive) |  | 79.5% (inactive) | 80.8% (inactive) | 102% (inactive) | 71.2% (inactive) | 103% (inactive) | 69.6% (inactive) | 90.4% (inactive) | 86.3% (inactive) |  |  | 106% (inactive) |  |  |
| O=C(Nc1ccc(C(=O)O)c(O)c1)c1ccccc1 | 98.9% (inactive) and 93.7% (inactive) | 95.2% (inactive) and 101% (inactive) | 81.3% (inactive) and 88.6% (inactive) | 106% (inactive) and 94.5% (inactive) | 96% (inactive) and 96.3% (inactive) | 102% (inactive) and 85.8% (inactive) | 130% (inactive) and 124% (inactive) | 109% (inactive) and 119% (inactive) | 113% (inactive) and 122% (inactive) | 132% (inactive) and 105% (inactive) | 108% (inactive) and 112% (inactive) | 100% (inactive) and 108% (inactive) | 100% (inactive) and 103% (inactive) | 115% (inactive) and 125% (inactive) | 130% (inactive) and 119% (inactive) |  |  |  |  |  |
| CS(=O)(=O)OC1CC(n2ccc(=O)[nH]c2=O)OC1COC(c1ccccc1)(c1ccccc1)c1ccccc1 (stereo not given) |  | 103% (inactive) | 81.5% (inactive) | 105% (inactive) | 103% (inactive) | 103% (inactive) |  |  | 78% (inactive) | 101% (inactive) | 106% (inactive) | 106% (inactive) | 92% (inactive) | 100% (inactive) | 112% (inactive) | 113% (inactive) | 104% (inactive) |  |  |  |
| Oc1ccc(N=Nc2ccccn2)c(O)c1 | 24.1% (inactive) | 20.5% (inactive) | 5.48% (active) | 36.1% (inactive) | 13.8% (inactive) |  | 3.95% (active) | 4.34% (active) | 10.6% (inactive) | 21.2% (inactive) | 29.8% (inactive) | 25.5% (inactive) | 19.9% (inactive) | 32.7% (inactive) | 65.1% (inactive) |  |  |  |  |  |
| CC(C)C1=C(O)C2=C(C(=O)C1=O)C1(C)CCCC(C)(C)C1CC2O (stereo not given) |  |  |  |  |  |  |  |  |  |  |  |  |  |  |  |  |  |  | 18.6% (inactive) and -89% (active) |  |
| CC[N+](CC)=c1ccc2nc3c(cc(N)c4ccccc43)oc-2c1 | -66.6% (active) | -40.8% (active) | -56.7% (active) | -74.2% (active) | -77.6% (active) | -79% (active) | 19.8% (inactive) | -44.4% (active) | -47.2% (active) | 10.2% (inactive) | -42.6% (active) | -72.7% (active) | -42.2% (active) | -56.8% (active) | -26.2% (active) | -62.2% (active) |  |  |  |  |
| OCC1OC(n2cnc3c(=S)nc[nH]c32)C(O)C1O (stereo not given) | 106% (inactive) and 119% (inactive) | 95.1% (inactive) and 82.5% (inactive) | 93.9% (inactive) and 50.5% (inactive) | 97.9% (inactive) and 40.7% (inactive) | 103% (inactive) and 32.9% (inactive) | 104% (inactive) and 18% (inactive) | 107% (inactive) and 32.7% (inactive) | 120% (inactive) and 35.7% (inactive) | 112% (inactive) and 37.9% (inactive) | 108% (inactive) and 31.6% (inactive) | 91.5% (inactive) and 46.9% (inactive) | 113% (inactive) | 85.4% (inactive) | 113% (inactive) and 47% (inactive) | 89.5% (inactive) and 62.7% (inactive) |  |  |  |  |  |
| COc1ccc(CC(=O)c2ccc(O)cc2O)cc1 | 104% (inactive) | 123% (inactive) | 98.5% (inactive) | 122% (inactive) | 118% (inactive) |  | 104% (inactive) |  |  |  | 99.2% (inactive) | 163% (inactive) | 122% (inactive) | 130% (inactive) | 108% (inactive) |  |  | 105% (inactive) |  | 128% (inactive) |
| CCC(C)(C)c1cc(O)c(C(C)(C)CC)cc1O | 43.4% (inactive) | 36.5% (inactive) |  | 63.2% (inactive) | 43.4% (inactive) | 41.4% (inactive) |  | 24.7% (inactive) | 45.1% (inactive) | 22.3% (inactive) | 28% (inactive) | 57.2% (inactive) | 64.8% (inactive) | 37.2% (inactive) | 31.9% (inactive) | 39.2% (inactive) |  | 49.2% (inactive) |  |  |
| CCCC1CCC(=C2C(=O)CCC2=O)O1 (stereo not given) | 86.2% (inactive) and 101% (inactive) | 90.5% (inactive) and 101% (inactive) | 84.8% (inactive) and 96.3% (inactive) | 98.2% (inactive) and 118% (inactive) | 95.7% (inactive) and 96.2% (inactive) | 93.9% (inactive) and 90.5% (inactive) | 123% (inactive) and 99.8% (inactive) | 134% (inactive) and 120% (inactive) | 96.5% (inactive) and 78.2% (inactive) | 119% (inactive) and 113% (inactive) | 98.2% (inactive) | 104% (inactive) and 110% (inactive) | 121% (inactive) | 101% (inactive) and 94% (inactive) | 109% (inactive) and 97.8% (inactive) | 108% (inactive) and 106% (inactive) |  |  |  |  |
| CN1CCN(CCCN2c3ccccc3Sc3ccc(C(F)(F)F)cc32)CC1 | 66.9% (inactive) | 57% (inactive) | 35.1% (inactive) | 66% (inactive) | 46.6% (inactive) | 34% (inactive) | 50.2% (inactive) | 37.6% (inactive) | 14.2% (inactive) | -7.1% (active) | 71.2% (inactive) | 92.4% (inactive) | 40.7% (inactive) | 92% (inactive) | 60.4% (inactive) |  |  |  |  |  |
| CC(=O)Nc1cc(C)ccc1C | 99.9% (inactive) | 101% (inactive) | 88.1% (inactive) | 96.2% (inactive) | 106% (inactive) | 98.6% (inactive) | 128% (inactive) | 110% (inactive) | 98.8% (inactive) | 117% (inactive) | 104% (inactive) | 102% (inactive) | 108% (inactive) | 102% (inactive) | 90.4% (inactive) |  |  |  |  |  |
| CCN1/C(=C/C=C/C=C/c2sc3ccccc3[n+]2CC)Sc2ccccc21 | -31.9% (active) | -20.7% (active) | -35.3% (active) | -6.28% (active) | -45.6% (active) | -0.841% (active) | 8.96% (active) | -31.7% (active) |  | -21.4% (active) | -42% (active) | -73.1% (active) | -62.9% (active) | -64.1% (active) | 26.2% (inactive) |  | -65.6% (active) | 7.61% (active) |  |  |
| O=C(/C=C/c1ccccn1)c1ccccc1 | 93.8% (inactive) | 61.2% (inactive) | 56.5% (inactive) | 19.5% (inactive) | -27.1% (active) |  | -12.6% (active) | 3.13% (active) | -15.7% (active) | 25.4% (inactive) | 47.2% (inactive) | 108% (inactive) | 46.1% (inactive) | 17.3% (inactive) |  |  |  |  |  |  |
